From PubChem BioAssay (NCATS)
Records with an inconclusive call do not appear. Where a call stands in place of a potency, no number is given. The source made the active and inactive calls. Calls follow the shape of the dose curve; as a rule, active = well fitted inhibition curve with a large enough effect; inconclusive = small, poorly fitted or top-dose-only effect; inactive = flat fitted curve, though single readings scatter.

What was measured:
Test in all cases: qHTS profiling for inhibitors of Plasmodium falciparum proliferation (AID 504749); also: nearly all actives have a fitted effect of over 60% in size
Conditions in all cases: P. falciparum in erythrocytes, SYBR Green DNA, 72 h; series mostly up to 28.7 µM
[1] = system: CP237
Procedure, shortened: (§1)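 SYBR Green fluorescence of parasite DNA, read after lysis and overnight dark incubation, measured growth over 72 h in erythrocyte culture at 0.3% parasitemia and 2.5% hematocrit. Data normalised to DMSO and 0.29 uM artemisinin, with plate-drift correction.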

[2] = system: CP238
Procedure, shortened: as §1

[3] = system: CP247
Procedure, shortened: as §1

[4] = system: CP250
Procedure, shortened: as §1

[5] = system: CP252
Procedure, shortened: as §1

[6] = system: CP256
Procedure, shortened: as §1

[7] = system: CP260
Procedure, shortened: as §1

[8] = system: CP262
Procedure, shortened: as §1

[9] = system: CP265
Procedure, shortened: as §1

[10] = system: CP266
Procedure, shortened: as §1
Potency is read from the fitted curve at half-maximal effect.

SMILES	Potency [1]	Potency [2]	Potency [3]	Potency [4]	Potency [5]	Potency [6]	Potency [7]	Potency [8]	Potency [9]	Potency [10]
Cc1cccc(Nc2ccncc2S(=O)(=O)NC(=O)NC(C)C)c1	inactive	inactive	inactive	inactive	inactive	inactive	inactive	inactive	inactive	inactive
NC(=O)c1cccnc1	inactive	inactive	inactive	inactive	inactive	inactive	inactive	inactive	inactive	–
CN1CCN(c2c(F)cc3c(=O)c(C(=O)O)cn(CCF)c3c2F)CC1	inactive	inactive	inactive	inactive	inactive	inactive	inactive	inactive	inactive	inactive
CNNCc1ccc(C(=O)NC(C)C)cc1	inactive	inactive	inactive	inactive	inactive	inactive	inactive	inactive	inactive	inactive
NC(N)=NC(N)=NCCc1ccccc1	inactive	inactive	inactive	inactive	inactive	inactive	inactive	inactive	inactive	inactive
O=c1cc(O)c(Cl)c[nH]1	inactive	inactive	inactive	inactive	inactive	inactive	inactive	inactive	inactive	–
CN(C)CCc1c[nH]c2ccc(CS(=O)(=O)N3CCCC3)cc12	inactive	inactive	inactive	inactive	inactive	inactive	inactive	inactive	inactive	inactive
CCOCC(O)COc1ccc(NC(=O)CC[S+](C)C)cc1 (stereo unspecified)	inactive	inactive	inactive	inactive	inactive	inactive	inactive	inactive	inactive	inactive
CN(C)c1ccc(C(=C2C=CC(=[N+](C)C)C=C2)c2ccc(N(C)C)cc2)cc1	0.199 µM (active)	0.398 µM (active)	0.355 µM (active)	0.316 µM (active)	0.224 µM (active)	0.158 µM (active)	0.224 µM (active)	0.239 µM (active)	0.316 µM (active)	0.601 µM (active)
COc1nc(N)nc2c1ncn2[C@@H]1O[C@H](CO)[C@@H](O)[C@@H]1O	inactive	inactive	inactive	inactive	inactive	inactive	inactive	inactive	inactive	inactive
COc1ncnc(NS(=O)(=O)c2ccc(N)cc2)c1OC	inactive	inactive	inactive	inactive	inactive	inactive	inactive	inactive	inactive	inactive
CNS(=O)(=O)Cc1ccc2[nH]cc(CCN(C)C)c2c1	inactive	inactive	inactive	inactive	inactive	inactive	inactive	inactive	inactive	inactive
C[C@]12C=CC(=O)C=C1CC[C@@H]1[C@@H]2C(=O)C[C@@]2(C)[C@H]1CC[C@]2(O)C(=O)CO	inactive	inactive	inactive	inactive	inactive	inactive	inactive	inactive	inactive	inactive
COc1cc2c(Nc3ccc(Br)cc3F)ncnc2cc1OCC1CCN(C)CC1	3.98 µM (active)	6.31 µM (active)	1 µM (active)	1.41 µM (active)	1.12 µM (active)	3.16 µM (active)	3.55 µM (active)	–	3.98 µM (active)	inactive
S=P(N1CC1)(N1CC1)N1CC1	inactive	inactive	inactive	inactive	inactive	inactive	inactive	inactive	inactive	inactive
CCOC(=O)[C@H](CCc1ccccc1)N[C@H]1CS[C@H](c2cccs2)CN(CC(=O)O)C1=O	inactive	inactive	inactive	inactive	inactive	inactive	inactive	inactive	inactive	inactive
Nc1ccc(S(=O)(=O)Nc2ccccn2)cc1	inactive	inactive	inactive	inactive	inactive	inactive	inactive	inactive	inactive	inactive
CCc1cc(C(N)=S)ccn1	inactive	inactive	inactive	inactive	inactive	inactive	inactive	inactive	inactive	inactive
CC1=NN(c2ccccc2)C(=O)C1	inactive	inactive	inactive	inactive	inactive	inactive	inactive	inactive	inactive	inactive
Cc1oc(=O)oc1CN1CCN(c2cc3c(cc2F)c(=O)c(C(=O)O)c2n3C(C)S2)CC1 (stereo unspecified)	10 µM (active)	6.31 µM (active)	8.91 µM (active)	8.91 µM (active)	7.94 µM (active)	8.91 µM (active)	6.31 µM (active)	–	11.2 µM (active)	inactive
